Compounds with a hit are over-represented: about 2.4% of the library has one in this group of screens.
ASK1 inh = human ASK1 kinase inhibition, primary screen; inhibition, % at 7.44 µM; AlphaScreen MKK6 phosphorylation by ASK1, luminescence; AID 1159602; hit rate 0.99% among 22,000; Q99683; in the data active means inhibition above about 35%;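 further: 0% = median of compound wells and 100% = no enzyme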
ULK1 inh = human ULK1 kinase inhibition, primary screen | inhibition, % at 5.96 µM | hit rate 1.9% among 30,000 | AlphaScreen Atg13 phosphorylation by ULK1, luminescence; in the data active means inhibition above about 43%;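 further: 0% = median of compound wells and 100% = no enzyme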
Active calls of the source: *; . = not tested or not shown.

SMILES	ASK1 inh	ULK1 inh
O=C(NCc1cccnc1)c1cccc(-c2csc3ccccc23)c1	3	-30
CNS(=O)(=O)c1ccccc1Nc1nc(Nc2ccc(N3CCOCC3)cc2OC)ncc1Br	-46	91*
O=C1CCCN1CCCNc1nc(Nc2ccc(-n3ccnc3)cc2)nc2nc[nH]c12	-38	58*
CCCNc1ncnc2nc(Nc3ncccn3)[nH]c12	10	1
N#Cc1cc(-c2ccnc(Nc3ccc(-n4cnc(N5CCOCC5)n4)cc3)n2)cc(N2CCCC(O)C2)c1 (configuration not stated)	14	6
COc1ccc(CCNc2nc(Nc3ccccc3)nc3nc[nH]c23)cc1	22	4
CN(C)CC(=O)Nc1cccc(CNC(=O)Nc2ccc(-c3cn[nH]c3)cc2)c1	12	96*
NC(=O)c1ccc2nc(Nc3ccncn3)sc2c1	1	7
COc1ccc(CCNc2nc(Nc3ccc(-n4ccnc4)cc3)nc3nc[nH]c23)cc1	-17	27
c1cc(N2CCOCC2)ccc1Nc1nc(Nc2ccc(N3CCOCC3)cc2)c2ncn(C3CCCCC3)c2n1	-12	53*
CN(C)[C@@H]1C(=O)C(C(=O)NCN2CCCC2)=C(O)[C@@]2(O)C(=O)C3=C(O)c4c(O)cccc4[C@@](C)(O)C3CC12 (some centres not stated)	.	28
COc1cc(Nc2nc(NCCN(C(C)C)C(C)C)c3[nH]cnc3n2)cc(OC)c1OC	5	10
N#CCCNc1cc(-c2ccccc2)nc(-c2ccccn2)n1	.	-16
O=C(NCCCN1CCCC1=O)c1ccnc(Nc2ccncc2)c1	6	6
Cc1nc(C)n(-c2ccc(Nc3cc(-c4nn(Cc5ccccc5)cc4-c4ccccc4)ccn3)cc2)n1	11	-19
Cn1cc(-c2ccc3cnc(Nc4ccc(-n5cnc(N6CCOCC6)n5)cc4)nc3c2-c2ccccc2)cn1	-17	-78
CCN(CC)C(=O)C1CCCN(c2cc(NCCCN3CCCC3=O)nc(N)n2)C1 (configuration not stated)	-4	6
N#C/C(=C\c1cccc(Br)c1)C(=O)Nc1cc([N+](=O)[O-])ccc1F	.	39
O=C1c2ccccc2-c2n[nH]c3cccc1c23	-43	76*
O=C(NCCc1ccc(O)cc1)c1cccc(Nc2ccncc2)n1	9	-5
Cc1ncn(-c2ccc(Nc3ncc4cccc(-c5cnn(CC6CC6)c5)c4n3)cc2)n1	3	64*
O=C(NCCOc1ccccc1)c1csc(Nc2nccc3ccccc23)n1	1	-2
O=C(NCc1ccccc1)c1cncc(Nc2ccncc2)c1	-25	8
O=C(NC1CC1)c1cccc(Nc2ccc(-n3ccnc3)cc2)n1	6	-1
FC(F)(F)c1cnc(Nc2ccccn2)cc1Nc1ccccn1	17	50*
SMILES	ASK1 inh	ULK1 inh
Cc1cnc(Nc2ccc(-n3ccnc3)cc2)nc1NCCc1ccc(O)cc1	-12	29
O=C(N/N=C\c1ccc(-c2ccc([N+](=O)[O-])cc2)o1)c1cnccn1	.	-3
CC(C)NC(=O)c1cccc(NS(=O)(=O)c2ccc(-c3ccncc3)cc2F)c1	-26	1
c1ccc(Nc2ccnc(Nc3ccncn3)n2)cc1	16	45*
c1ccc(Nc2nc(NC3CC3)c3ncn(C4CCCCC4)c3n2)nc1	1	-11
OCCNc1nc(N2CCc3ccccc3C2)nc2nc[nH]c12	5	-7
CC(C)n1cnc2c(Nc3ccccc3)nc(Nc3ccncn3)nc21	-5	50*
CC(C)n1cnc2c(Nc3ccc(N4CCOCC4)cc3)nc(Nc3ccncn3)nc21	14	52*
CNC(=O)c1ccccc1Nc1cc(NC(=O)Cc2ccc(OC)cc2)ncc1C(F)(F)F	1	70*
Cc1cnc(Nc2cccc(N(C)C)c2)nc1Nc1ccccc1	15	23
O=C(Cc1cn(-c2ccc(NCc3cccnc3)nn2)c2ccccc12)NCc1cccnc1	-18	1
CNC(=O)c1cccc(Nc2cc(Nc3ccc(N4CCOCC4)cc3OC)ncc2C(F)(F)F)c1	21	18
CCCNc1nc(NCCN2CCOCC2)ncc1C	4	8
OC1CCN(c2ccc(Nc3nccc(-c4cc(F)cc(N5CCOCC5)c4)n3)cc2)CC1	31	45*
O=C(Nc1ccc2[nH]ncc2c1)C(O)c1ccc(Cl)cc1 (configuration not stated)	-15	9
c1ccc(OCCNc2ccnc(Nc3ccc(-n4ccnc4)cc3)n2)cc1	-3	-4
c1ccc(CNc2nc(Nc3ccc(N4CCOCC4)cc3)nc3c2ncn3C2CCCCC2)cc1	5	9
O=C(NC1CC1)c1ccnc(-c2cccs2)c1	10	12
Cc1ncn(-c2ccc(Nc3ncc4cccc(-c5ccnn5C)c4n3)cc2)n1	-26	52*
c1cncc(CNc2nc(Nc3ccc(N4CCOCC4)cc3)c3ncn(C4CCCCC4)c3n2)c1	-22	62*
CCCNc1nc(Nc2cccc(N(C)C)c2)nc2cc(OC)c(OC)cc12	25	4
O=C(NC1CCN(Cc2ccccc2)CC1)c1cccc(Nc2ccc(-n3ccnc3)cc2)n1	19	-7
Cc1ncn(-c2ccc(Nc3cc(-c4nocc4-c4ccn[nH]4)ccn3)cc2)n1	0	0
NC(=O)c1ccc(-c2ccc(C(=O)NC3CCN(Cc4ccccc4)CC3)s2)cc1	-3	-5
CNC(=O)c1ccccc1Nc1cc(Nc2ccc(N3CCOCC3)cn2)ncc1C(F)(F)F	-7	91*
SMILES	ASK1 inh	ULK1 inh
O=C(OCCO)c1ccccc1O	.	0
FC(F)(F)c1cccc(CNc2cc(NC3CCN(Cc4ccccc4)CC3)ncn2)c1	7	4
CC(=O)Nc1ccc(Nc2nc(Nc3ncccn3)nc3c2ncn3C(C)C)cc1	3	47*
FC(F)(F)c1cccc(CNc2cc(-c3csc4ccccc34)ncn2)c1	-12	-21
c1cc(Cn2cccn2)cc(Nc2nccc(-c3cncc(N4CCOCC4)c3)n2)c1	21	80*
COc1cc(NC(=O)C2CCN(c3ccc(Nc4cc(OC)c(OC)c(OC)c4)nn3)CC2)cc(OC)c1OC	14	5
CN1CCN(C(=O)c2ccc(-c3cc(C(=O)NCCO)ccn3)cc2)CC1	-21	2
O=S(=O)(O)c1ccc(N=Nc2ccc(O)cc2)cc1	.	-3
CNC(=O)c1ncccc1Nc1cc(Nc2ccc(N3CCOCC3)cc2OC)ncc1C(F)(F)F	24	46*
O=C1CCCN1CCCNc1nc(NCc2ccccc2)c2ncn(C3CCCCC3)c2n1	5	-8
CC(=O)c1cccc(-c2nc(Nc3ccc(Oc4ccccc4)cc3)c3ncn(CCN4CCCC4=O)c3n2)c1	-23	-60
c1ccc(OCCNc2nc(Nc3cccnc3)nc3nc[nH]c23)cc1	14	48*
N#Cc1cc(-c2ccnc(Nc3ccc(N4CCC(O)CC4)cc3)n2)cc(N2CCOCC2)c1	32	-62
CN(C)C(=O)C1CCC(Nc2ccc3[nH]ncc3c2)CC1 (configuration not stated)	-6	-3
NC(=O)c1ccc(-c2nc(NC3CC3)c3ncn(-c4ccccc4)c3n2)cc1	19	-10
CCN(CC)CCOc1cc(-c2ccncc2)ccc1NC(=O)C1COc2ccc(OC)cc2C1 (configuration not stated)	-3	-1
Cc1cc(Nc2cc(Nc3ccccc3C(N)=O)ccn2)ccc1N1CCOCC1	7	6
Cc1cnc(Nc2ccc3ncccc3c2)nc1NCc1cccnc1	3	17
c1cncc(CNc2nc(NC3CC3)c3[nH]cnc3n2)c1	-4	-6
Cc1cc(NC2CC2)nc(Nc2ccccn2)n1	8	16
Cc1cnc(NCCCN2CCCC2=O)nc1NCCN1CCOCC1	0	7
COc1cc(N2CCOCC2)ccc1Nc1cc(Nc2ccccc2NC(C)=O)c(C(F)(F)F)cn1	11	88*
Oc1cccc2[nH]ccc12	.	20
c1cc(-n2cnc(N3CCOCC3)n2)ccc1Nc1ncc2ccc(-c3cn[nH]c3)cc2n1	7	74*
c1ccc2nc(Nc3ccc(-n4cnc(N5CCOCC5)n4)cc3)ncc2c1	-7	46*

Source: PubChem
